Each structure is given as a SMILES string. The source made the active and inactive calls. Unless noted, the call rests on the fitted dose curve.
On the % scale 0 is the no-effect control and ±100 the full control effect; potency means the concentration at half of the fitted maximal effect.

For the first assay, the target named is Estrogen receptor (Homo sapiens) (UniProt P03372). The assay can be described thus: qHTS assay to identify small molecule agonists of the estrogen receptor alpha (ER-alpha) signaling pathway (AID 743075).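 Further: HEK293 GripTite cells with ER-alpha and UAS-driven beta-lactamase reporter.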 To be noted: HEK293 ER-alpha-UAS-bla, beta-lactamase FRET ratio, 18 h; series mostly up to 70.1 µM; activation: at the top concentration. (qHTS replaces the single test concentration by a dilution series.)
Chain of Estrogen receptor (Homo sapiens) (P03372 whole entry, looked up): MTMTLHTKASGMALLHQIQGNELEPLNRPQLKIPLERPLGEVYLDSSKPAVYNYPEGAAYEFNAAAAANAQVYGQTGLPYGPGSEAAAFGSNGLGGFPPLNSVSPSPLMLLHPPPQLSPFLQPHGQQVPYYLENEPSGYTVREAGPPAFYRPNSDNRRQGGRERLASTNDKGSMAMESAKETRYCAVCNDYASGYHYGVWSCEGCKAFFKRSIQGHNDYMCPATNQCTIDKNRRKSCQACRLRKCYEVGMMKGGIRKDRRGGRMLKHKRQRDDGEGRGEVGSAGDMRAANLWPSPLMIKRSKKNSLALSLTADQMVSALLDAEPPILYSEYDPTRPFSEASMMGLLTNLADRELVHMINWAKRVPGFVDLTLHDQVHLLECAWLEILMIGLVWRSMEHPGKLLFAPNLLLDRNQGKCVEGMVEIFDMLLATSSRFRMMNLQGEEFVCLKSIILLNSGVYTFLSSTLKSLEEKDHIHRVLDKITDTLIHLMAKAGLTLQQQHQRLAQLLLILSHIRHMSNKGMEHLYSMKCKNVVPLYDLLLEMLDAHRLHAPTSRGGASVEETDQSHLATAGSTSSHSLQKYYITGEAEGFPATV
On to `O=C1[C@H](CC[C@H](O)c2ccc(F)cc2)[C@@H](c2ccc(O)cc2)N1c1ccc(F)cc1`, for which the “activation” value is 3.95% (inactive).
Still for that read-out and setting: then `CCOc1ccc2[nH]cc(C(=O)NCc3ccccc3)c(=O)c2n1`, with 2.34% (inactive).
For the compound `Oc1ccc(Sc2ccc(O)cc2)cc1`, the Potency was 18.2 µM [inconclusive] (active).
For `N#Cc1cc2ccccc2c2ccccc12`, the “activation” value was 14.7% [at 79.1 µM] (inactive).
Still for that read-out and setting: then `CCN(CC)C(C)CN1c2ccccc2Sc2ccccc21` (centres undefined), with 6.49% [at 32.9 µM] (inactive); and `Cc1ccc2c(ccc3ccccc32)c1`, with 1.17% [at 79.1 µM] (inactive).
On the same count and under the same terms, as for `CN1CCC(OC(c2ccccc2)c2ccccc2)CC1`, the figure is 0.363% [at 32.9 µM] (inactive).
As to `O=C(Cl)c1c(Cl)cccc1Cl`, the “activation” value is -2.41% [at 79.1 µM] (inactive).
As for `CNCC[C@@H](Oc1ccccc1C)c1ccccc1`, the “activation” value is 2.05% (inactive).
As to `COc1ccc(C(C)=O)cc1`, the “activation” value was 2.5% [at 79.1 µM] (inactive).
On the same count and under the same terms, as for `O=C1CCCCCO1`, the figure is -1.36% [at 79.1 µM] (inactive); as for `CCCCC(CC)COCCCN` (centres undefined), -0.607% (inactive).
In the case of `COC(Cc1ccccc1)OC`, the “activation” value is 9.01% (inactive).
Still for that read-out and setting: as for `O=[N+]([O-])c1cc[n+]([O-])cc1`, the figure is 1.73% (inactive); as for `Oc1ccc(O)c2c(O)cccc12`, -0.809% (inactive); as for `CC(=O)O[C@H]1C[C@@H]2CC[C@@H]3[C@H](CC[C@@]4(C)[C@H]3C[C@H]([N+]3(C)CCCCC3)[C@@H]4OC(C)=O)[C@@]2(C)C[C@@H]1N1CCCCC1`, 2.23% (inactive).
The same measure, in the same setting: then `CN(C)CC[C@@H](c1ccc(Br)cc1)c1ccccn1`, with -0.188% (inactive).
As for `CCN1CCC[C@H]1CNC(=O)c1c(OC)ccc(Br)c1OC`, the “activation” value is -3.27% (inactive).
As for `CCCC(=O)OCC`, the “activation” value is 1.58% (inactive).
Still for that read-out and setting: as for `CC(C)(C)c1ccc(S)cc1`, the figure is 9.68% (inactive).
The same measure, in the same setting: as for `CC(C)(C)c1cc(CO)cc(C(C)(C)C)c1O`, the figure is 2.91% [at 79.1 µM] (inactive); as for `CC(C)CC=O`, -0.965% (inactive); as for `O=S(=O)(O)c1ccc(O)c2ncccc12`, -1.99% (inactive).

The target is the same in the next assay. Description: qHTS assay to identify small molecule agonists of the estrogen receptor alpha (ER-alpha) signaling pathway using the BG1 cell line (AID 743079; active means well fitted activation curve with a large enough effect in the repeat runs; inconclusive means weak or mixed curves, or effect the other way; inactive means no such curve, though single readings can be large or run the other way; further: nearly all actives have a fitted effect of over 20% in size). The conditions noted are these: BG1Luc4E2 cells, ERE-luciferase agonist, 22 h; series mostly up to 70.3 µM; activation: at the top concentration.
For the compound `O=C1[C@H](CC[C@H](O)c2ccc(F)cc2)[C@@H](c2ccc(O)cc2)N1c1ccc(F)cc1`, the “activation” value is 8.67% (inactive).
`Oc1ccc(Sc2ccc(O)cc2)cc1`: the Potency was 0.51 µM (active).
Turning to `N#Cc1cc2ccccc2c2ccccc12`, the “activation” value was -0.956% [at 95 µM] (inactive).
As for `CCN(CC)C(C)CN1c2ccccc2Sc2ccccc21` (centres undefined), the “activation” value is 9.26% [at 32.5 µM] (inactive).
The same measure, in the same setting: then `O=C(Cl)c1c(Cl)cccc1Cl`, with 2.66% [at 95 µM] (inactive); and `CNCC[C@@H](Oc1ccccc1C)c1ccccc1`, with -14% (inactive).
With `COc1ccc(C(C)=O)cc1`, the Potency was 44.6 µM (active).
As for `O=C1CCCCCO1`, the “activation” value is 7.24% [at 95 µM] (inactive).
For `Oc1ccc(O)c2c(O)cccc12`, the “activation” value was -0.0007% (inactive).
As for `CC(=O)O[C@H]1C[C@@H]2CC[C@@H]3[C@H](CC[C@@]4(C)[C@H]3C[C@H]([N+]3(C)CCCCC3)[C@@H]4OC(C)=O)[C@@]2(C)C[C@@H]1N1CCCCC1`, the Potency is 33.5 µM (active).
For the compound `CN(C)CC[C@@H](c1ccc(Br)cc1)c1ccccn1`, the “activation” value was -13.8% (inactive).
Same read-out and setting: as for `CCN1CCC[C@H]1CNC(=O)c1c(OC)ccc(Br)c1OC`, the figure is 1.15% (inactive); as for `CCCC(=O)OCC`, 4.37% (inactive).
On to `COc1ccc2[nH]c(S(=O)Cc3ncc(C)c(OC)c3C)nc2n1` (centres undefined), for which the “activation” value is -0.602% (inactive).
Same read-out and setting: then `CC(C)CC=O`, with 4.06% (inactive); and `O=S(=O)(O)c1ccc(O)c2ncccc12`, with 1.83% (inactive).
